Source: PubChem (National Center for Advancing Translational Sciences (NCATS))
A selection: hits, their analogues and other compounds. The true share with any hit is near 1.6%.
FUS suppressor: FUS proteinopathy suppression in yeast | hit rate 0.24% among 390,000 | Potency, µM (highest dose often 76.6 µM), actives largely listed as activators | S. cerevisiae FUS-expressing, growth rescue, OD600, 24 h | AID 1347120; further: nearly all actives have a fitted effect of over 55% in size
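Read-out: OD at 600 nm after 24hr at 30C, reporting rescue of FUS-induced yeast toxicity. Cells at OD 0.005 in galactose (2%) minimal medium; compounds tested in a dilution series; CP55940 titration from 92uM final as control.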
ALOX12 inh: blocks human arachidonate 12S-lipoxygenase | Potency, µM (doses to about 108 µM), most hits filed as inhibitors | hit rate 1.1% among 580,000 | AID 1671190 | purified 12hLO, xylenol orange hydroperoxide absorbance | P18054
Target sequence (P18054 whole entry, looked up): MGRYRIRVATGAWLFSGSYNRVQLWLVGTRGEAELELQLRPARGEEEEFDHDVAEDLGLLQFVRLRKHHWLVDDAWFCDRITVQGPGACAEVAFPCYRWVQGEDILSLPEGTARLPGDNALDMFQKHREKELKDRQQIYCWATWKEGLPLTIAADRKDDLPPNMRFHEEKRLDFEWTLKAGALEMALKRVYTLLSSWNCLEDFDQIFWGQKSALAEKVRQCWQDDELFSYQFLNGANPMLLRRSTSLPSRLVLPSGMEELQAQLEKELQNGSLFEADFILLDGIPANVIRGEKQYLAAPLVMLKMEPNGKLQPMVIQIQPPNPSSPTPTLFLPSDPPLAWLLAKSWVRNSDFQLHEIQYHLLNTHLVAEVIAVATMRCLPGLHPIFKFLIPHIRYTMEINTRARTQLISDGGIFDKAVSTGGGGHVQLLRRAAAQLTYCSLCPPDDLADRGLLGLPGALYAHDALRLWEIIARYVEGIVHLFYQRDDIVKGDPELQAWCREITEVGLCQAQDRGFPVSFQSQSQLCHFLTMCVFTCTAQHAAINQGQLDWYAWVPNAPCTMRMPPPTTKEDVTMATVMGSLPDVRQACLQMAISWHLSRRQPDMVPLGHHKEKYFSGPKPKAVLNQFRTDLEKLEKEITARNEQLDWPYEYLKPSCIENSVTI
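Purified human 12hLO at 150 nM in 25 mM Hepes, 0.01% Triton X-100, pH 7.0, preincubated 15 min at room temperature with compound. Reaction started with 40 uM arachidonic acid, 30 min at room temperature. Hydroperoxide measured by Fe-xylenol orange, 573/405 nm absorbance ratio.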
gsp agonist: agonists of gsp mutant (McCune-Albright syndrome). gsp mutant cells, cAMP HTRF, 30 min. hit rate 0.13% among 340,000. AID 624287. Potency, µM (highest dose often 76.9 µM), most hits filed as activators; active means well fitted activation curve with a large enough effect; inconclusive means small, poorly fitted or top-dose-only effect, or another doubt; inactive means no such curve, though single readings can be large or run the other way; cell line not stated here;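 further: phosphodiesterase inhibitor Ro 20-1724 added with compounds to block cAMP breakdown; nearly all actives have a fitted effect of over 60% in size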
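Cells in DMEM/10% FBS with G418 were pretreated with compounds in DMSO plus […] (300 uM stock) for 30 min at 37C. cAMP was measured by HTRF (cAMP-d2 plus anti-cAMP antibody-K) after 30 min at room temperature.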
gsp antag: gsp mutant antagonism. hit rate 0.4% among 340,000. gsp-mutant cells, cAMP HTRF, 30 min. AID 624288. Potency, µM (highest dose often 76.9 µM), actives largely listed as inhibitors; calls by dose curve; cell line not stated here;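 further: intracellular cAMP measured with PDE inhibitor Ro 20-1724 present during compound exposure; nearly all actives have a fitted effect of over 65% in size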
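HTRF cAMP read-out (cAMP-d2 plus anti-cAMP antibody-K in lysis buffer, 30 min RT). Before lysis, cells are exposed to compounds with […] for 30 min at 37C in DPBS containing Ca/Mg, BSA and Tween 20.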
Mito fusion act: inhibitors of mitochondrial division or activators of mitochondrial fusion | S. cerevisiae fusion-defective mutant growth rescue, CellTiterGlo 48 h | Potency, µM (series often up to 46.1 µM), usual class: activators | hit rate 0.23% among 320,000; further: nearly all actives have a fitted effect of over 45% in size
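Compounds are tested for their ability to restore growth of mitochondrial fusion-defective yeast strains at non-permissive 37C in YPEG medium over 48 hours. Viability is quantified by luciferase luminescence.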
Numbers stand for hits; . = inactive; ? = inconclusive; / = no result given; ! = a repeat was not active; [ ] = remark or other dose. Unless noted, the call rests on the fitted dose curve; in most records, active means well fitted curve in the direction sought with a large enough effect; inconclusive means small, poorly fitted or top-dose-only effect, or another doubt; inactive means no such curve, though single readings can be large; an effect the other way counts as inactive or inconclusive.

SMILES | FUS suppressor | ALOX12 inh | gsp agonist | gsp antag | Mito fusion act
N#Cc1ncc(-c2ccc3c(c2)OCCOCCOCCOCCOCCO3)nc1C#N | . | . | . | . | 20µM
COc1ccc(-c2cc(=O)n3c4ccccc4n(Cc4cccc(F)c4)c3n2)cc1 | / | . | / | / | /
COc1ccc(S(=O)(=O)[C@H]2CS(=O)(=O)C[C@@H]2NCc2ccccn2)cc1 | / | . | / | / | /
Cc1cc2oc(=O)cc(CN3CCCCC3C)c2cc1C (stereo not given) | . | 11.2µM! | . | . | .
CC(C)Oc1ccc(C(=O)Nc2ccc3oc(-c4cccnc4)nc3c2)cc1 | / | . | / | / | /
COc1ccc(Nc2ncc(-c3ccccc3OC)c3c2OCC3)cn1 | / | . | / | / | /
O=c1c(-c2ccccc2)c1-c1ccccc1 | / | .[22.9 µM] | / | / | .
COc1cccc(CC(=O)Nc2sc3c(c2C(N)=O)CCCC3)c1 | . | . | 35µM | . | .
CSc1nc(N)nc(SCC(=O)Nc2cccc(F)c2)c1C#N | / | . | . | 28µM | .
CCOCCn1c(-n2nc(C)cc2C)nc2c1c(=O)[nH]c(=O)n2C | / | . | / | / | /
CCN1CCC(N(Cc2ccco2)C(=O)Nc2cc(Cl)ccc2C(=O)OC)CC1 | / | 6.31µM | / | / | /
CCc1ccc(NC(=O)Cn2c(N3CCC(C)CC3)nc(C)cc2=O)cc1 | / | . | / | / | /
NS(=O)(=O)c1cccc(NC(=S)NC(=O)C23CC4CC(CC(C4)C2)C3)c1 | / | 31.6µM | . | . | .
O=C(CCC(=O)N(CC(=O)NC1CCCCC1)c1ccc2c(c1)OCCO2)Nc1ccccn1 | / | / | / | / | 22µM
Cc1ccc(-c2onc3ccc(-c4cc(C(=O)O)c5cc(Br)ccc5n4)cc23)cc1 | / | 7.94µM | / | / | /
Nc1cc(N)nc(SCC(=O)Nc2cc(F)ccc2F)n1 | / | . | / | / | /
CN(C)c1ccc(C(=O)N/N=C/c2ccc(Br)s2)cc1 | / | 20µM | / | / | /
COc1cccc(-c2nc(C(=O)NCC3CCCO3)cc3c2[nH]c2ccccc23)c1 (stereo not given) | . | . | / | 13µM | .
COc1ccc(C=NNC(=S)NC23CC4CC(CC(C4)C2)C3)cc1OC | / | 44.7µM | . | . | /
COc1cc2c(cc1OC)CN(C(=O)/C=C/c1ccccc1[N+](=O)[O-])CC2 | . | ? | . | . | ?
CC(C)N1CC[C@H](c2nc3ccc(C(F)(F)F)cc3[nH]2)C1 | / | . | / | / | /
COC(=O)c1ccc(Cl)cc1NC(=O)N(Cc1ccc(OC)cc1)C1CCN(C(C)=O)CC1 | ? | . | / | / | /
CCc1nc2c(c(-c3ccc(O)cc3)n1)CCN(Cc1ccccn1)CC2 | / | . | / | / | /
CCC1(CC)Cc2ccccc2-c2[nH]c(=S)[nH]c(=O)c21 | . | ? | 6.31µM | . | /
CC(C)C(=O)NC(c1cccs1)c1cc([N+](=O)[O-])c2cccnc2c1O (stereo not given) | . | / | ? | . | .
SMILES | FUS suppressor | ALOX12 inh | gsp agonist | gsp antag | Mito fusion act
CC1(c2ccccc2)N(Cc2ccccc2C#N)C(=O)OC12CCN(Cc1c[nH]c3ccccc13)CC2 (stereo not given) | / | 32µM | / | / | /
O=[N+]([O-])c1cc(S(=O)(=O)C(F)(F)F)ccc1N1CCN(c2ccccc2)CC1 | . | . | .[15.4 µM] | . | ?
CCOc1cc(/C=C/C(=O)c2cccc(Cl)c2)cc(Cl)c1O | / | 5.62µM | / | / | /
Cc1ccccc1-c1noc(N)c1C#N | . | . | . | . | .
CN1/C(=C/c2cccc[n+]2CCO)Sc2ccccc21 | . | 44.7µM | .[15.4 µM] | . | .
O=C(NC1CCCCC1)N1Cc2[nH]cnc2C[C@H]1c1nc(-c2ccncc2)no1 | / | 12.6µM | / | / | /
C=CCOC(=O)c1cc(-c2ccc(/C=C3\C(=O)NC(=O)C(C#N)=C3C)o2)ccc1Cl | ? | 7.1µM | . | . | .
Nc1nonc1-n1nnc(C(=O)N/N=C/c2cccnc2)c1-c1cccs1 | . | . | . | . | .
CCCc1nnc(NC(=O)c2nc(S(=O)(=O)Cc3cccc(C)c3)ncc2Cl)s1 | . | . | . | 28µM | .
O=C(NC(=S)Nc1ccc2c(c1)OCCO2)c1cccc(Br)c1 | / | 28µM | . | . | .
CCOc1ccc(C2CC(c3ccccc3NS(=O)(=O)c3ccccc3)=NN2C(=O)CC)cc1 (stereo not given) | / | . | / | / | /
Cc1cccn2c(=O)c3cc(C#N)c(=NC(=O)c4ccco4)n(Cc4ccco4)c3nc12 | . | ? | ? | . | .
Clc1ccc(-c2nnc(-c3ccco3)nc2N2CCCCC2)cc1 | / | ? | . | . | 11µM
